Active and inactive are the calls of the source. A call without a number means that no potency is given here. The call rests on the fitted dose curve.
What follows are molecules tested against Estrogen receptor (Homo sapiens) (UniProt P03372) (assay: qHTS assay to identify small molecule agonists of the estrogen receptor alpha (ER-alpha) signaling pathway in the presence of an antagonist (AID 1259383; further: nearly all actives have a fitted effect of over 15% in size; on activation: top concentration of the series differs between compounds)). Conditions: VM7Luc4E2 cells, ERE-luciferase, +ICI-182,780, 22 h; series mostly up to 92.4 µM.
Chain of Estrogen receptor (Homo sapiens) (P03372 whole entry, looked up): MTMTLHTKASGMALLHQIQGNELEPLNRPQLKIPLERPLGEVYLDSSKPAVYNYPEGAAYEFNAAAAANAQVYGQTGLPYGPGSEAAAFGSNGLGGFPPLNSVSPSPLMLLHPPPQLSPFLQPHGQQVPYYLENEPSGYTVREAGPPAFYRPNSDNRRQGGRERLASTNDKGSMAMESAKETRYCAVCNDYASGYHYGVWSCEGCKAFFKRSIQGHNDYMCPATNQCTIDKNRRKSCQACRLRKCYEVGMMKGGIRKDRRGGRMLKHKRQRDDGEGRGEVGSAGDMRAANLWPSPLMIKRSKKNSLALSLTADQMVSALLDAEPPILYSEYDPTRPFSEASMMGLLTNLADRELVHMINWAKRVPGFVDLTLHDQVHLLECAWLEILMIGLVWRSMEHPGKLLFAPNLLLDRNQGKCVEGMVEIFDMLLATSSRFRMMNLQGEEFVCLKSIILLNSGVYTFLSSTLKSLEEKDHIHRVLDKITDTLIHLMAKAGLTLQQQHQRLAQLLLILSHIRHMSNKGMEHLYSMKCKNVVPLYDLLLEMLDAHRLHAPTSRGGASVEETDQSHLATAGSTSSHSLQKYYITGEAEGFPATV
From the text: National Center for Advancing Translational Sciences [NCATS] NIH Chemical Genomics Center [NCGC] U.S. Environmental Protection Agency [EPA] National Institutes of Environmental Health Sciences [NIEHS] National Toxicology Program [NTP] Assay overview: Estrogen receptor (ER), a member of nuclear hormone receptor plays an important role in development, metabolic homeostasis and reproduction. Two subtypes of ER, ER-alpha and ER-beta, have similar expression patterns with some uniqueness in both types. Endocrine disrupting chemicals (EDCs) and their interactions with steroid hormone receptors like ER causes disruption of normal endocrine function. Therefore, it is important to understand the effect of environmental chemicals in ER signaling pathway. For identifying ER agonists, VM7Luc4E2 cell line has been used in the current assay. VM7Luc4E2 cell line (provided by Denison MS, University of California) endogenously expresses full-length ER-alpha and is stably transfected with a plasmid containing four estrogen responsive elements (ERE) upstream of a luciferase reporter gene. This current screening for measuring luciferase reporter gene activity using VM7Luc4E2 cells against Tox21 10K library collection is a confirmation study on agonist mode screening in presence of ER-antagonist (ICI-182,780) at 10.0nM final concentration.
Assay Protocol Summary: VM7Luc4E2 cells were cultured in phenol red free assay medium containing 10% charcoal stripped FBS for 5 days prior to the assay. The cells were dispensed at 4,000 cells in 4uL of assay medium per well into white wall/solid-bottom 1536-well plates (Corning Life Sciences, Corning, NY) using a Multidrop Combi (Thermo Fisher Scientific Inc., Waltham, MA) dispenser. After the assay plates were incubated at 37C and 5% CO2 for 24hr, 1uL of 10.0nM (final concentration) ICI-182,780 or assay buffer was added using two separate tips of Flying Reagent Dispenser (FRD, Aurora Discovery, San Diego, CA). Then 23nL of compounds dissolved in DMSO at 15 concentrations and positive controls or DMSO only was transferred to the assay plates by a Pintool station (Wako, San Diego, CA). The assay plates were incubated at 37C and 5% CO2 for 22hr. For luciferase read, 4uL/well ONE-Glo reagent (Promega Corporation, Madison, WI) was added to each well using FRD and after 30min incubation at room temperature, luminescence signal was measured on ViewLux plate reader (PerkinElmer, Shelton, CT).
CCC(C)(C)C1CCC(OC)CC1 (stereo not given) was tested, and the Potency was “inactive”.
For CCCCOCC(C)OCC(C)O (stereo not given), the Potency was “inactive”.
For CCCCN(CCO)CCO, the Potency was “inactive”.
CC12CCC(CC1=O)C2(C)C (stereo not given) was tested, and the Potency was “inactive”.
With CC(C)(O)c1ccccc1 the Potency was “inactive”.
C(=C(c1ccccc1)c1ccccc1)c1ccccc1 was tested, and the Potency was 17.2 µM (active).
c1cc(CN2CCCCC2)cc(OCCCNc2nc3ccccc3s2)c1 was tested, and the Potency was “inactive”.
For CC(C)[N+](C)(C)CC(O)COc1cccc2ccccc12 (stereo not given), the Potency was “inactive”.
With CC/C=C\CCCCO the Potency was “inactive”.
For COc1cccc(Br)c1, the Potency was “inactive”.
With Cc1c(C)n(CCN(C)C)c2ccc(C(=O)OCCN(C)C)cc12 the Potency was “inactive”.
In the case of CC(C)(C)N(CCO)CCO, the Potency is reported as “inactive”.
With CNC(=O)c1c(I)c(NC(=O)CCCCC(=O)Nc2c(I)c(C(=O)O)c(I)c(C(=O)NC)c2I)c(I)c(C(=O)O)c1I the Potency was “inactive”.
Cc1cc(C)cc(OCC2CNC(=O)O2)c1 (stereo not given) was tested, and the Potency was “inactive”.
For CCN1CCCC(OC(=O)C(c2ccccc2)c2ccccc2)C1 (stereo not given), the Potency was “inactive”.
Cc1nccn1CC1CCc2c(c3ccccc3n2C)C1=O (stereo not given) was tested, and the Potency was “inactive”.
For NC(=O)c1ncn([C@@H]2O[C@H](CO)[C@@H](O)[C@H]2O)c1N, the Potency was “inactive”.
In the case of CCN(CC)S(=O)(=O)c1ccc(C(=O)O)cc1, the Potency is reported as “inactive”.
CCC(=O)/C=C/c1ccc(OC)cc1 was tested, and the Potency was “inactive”.
COC(=O)CCCCCCCCC(=O)OC was tested, and the Potency was “inactive”.
With CCOC(=O)Cn1c(=O)sc2cccc(Cl)c21 the Potency was “inactive”.
With O=Cc1ccccc1[N+](=O)[O-] the Potency was “inactive”.
For CCOC(=O)Nc1ccc2c(c1)N(C(=O)CCN1CCOCC1)c1ccccc1S2, the Potency was “inactive”.
CC(C)c1cccc(O)c1 was tested, and the Potency was “inactive”.
For CCCCCOC(=O)Nc1nc(=O)n([C@@H]2O[C@H](C)[C@@H](O)[C@H]2O)cc1F, the Potency was “inactive”.
With CCn1cc(C(=O)O)c(=O)c2cc(F)c(N3CCN(C)CC3)cc21 the activation was 1.75% [at 19 µM] (inactive).
With CCCCCCC(=O)OCC the Potency was “inactive”.
With NC(=O)c1ncn([C@@H]2O[C@H](CO)[C@@H](O)[C@H]2O)c1O the Potency was “inactive”.
In the case of CCCCC1CCCCC(=O)O1 (stereo not given), the Potency is reported as “inactive”.
For NS(=O)(=O)c1cc2c(cc1Cl)NC(CSCc1ccccc1)=NS2(=O)=O, the Potency was “inactive”.
CCCCc1ccc2cccc(S(=O)(=O)O)c2c1 was tested, and the Potency was “inactive”.
With C=C(C)C(=O)OCCC(C)OC(=O)C(=C)C (stereo not given) the Potency was “inactive”.
With COc1nc(C)nc(N)n1 the Potency was “inactive”.
COC[C@H](c1ccc(C(F)(F)F)cc1)N1CCN(C2(C)CCN(C(=O)c3c(C)ncnc3C)CC2)C[C@H]1C was tested, and the Potency was “inactive”.
For C=C(C)[C@H]1CC=C(C)CC1, the Potency was “inactive”.
CN(C)C(=O)Nc1ccccc1 was tested, and the Potency was “inactive”.
For CCC(C(=O)NC(N)=O)c1ccccc1 (stereo not given), the Potency was “inactive”.
With O=C1C(CCS(=O)c2ccccc2)C(=O)N(c2ccccc2)N1c1ccccc1 (stereo not given) the Potency was “inactive”.
In the case of COc1ccc(N=[N+]([O-])c2ccc(OC)cc2)cc1, the Potency is reported as “inactive”.
CC1(C)SC(C)(C)SC(C)(C)S1 was tested, and the Potency was “inactive”.

From PubChem BioAssay (Tox21)
Potency means the concentration at half of the fitted maximal effect.
